The list shows a part of the results. How many sequences the whole screen found active is unknown.
Target: furin, P09958
Assay: furin cleavage Z-score vs untreated control; higher = more cleavage, active = 3.5 or more, inactive = 1 or less, 8 variable residues between constant flanks
Procedure, shortened: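 In 50 mM HEPES pH 7.5 with CaCl2 and NaCl, purified furin was incubated with bead-anchored 8-mer peptide–cDNA fusions at 1:10 enzyme:substrate in 0.01 ml. Incubation times were 7.5, 15 and 30 min. DNA set free by cleavage was adapter-tagged by PCR and sequenced, with read counts taken as abundance. Log counts relative to furin-free reactions, after lowess adjustment and median absolute deviation scaling, form the cleavage Z-score.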

Sequence of furin, P09958 (P09958 whole entry): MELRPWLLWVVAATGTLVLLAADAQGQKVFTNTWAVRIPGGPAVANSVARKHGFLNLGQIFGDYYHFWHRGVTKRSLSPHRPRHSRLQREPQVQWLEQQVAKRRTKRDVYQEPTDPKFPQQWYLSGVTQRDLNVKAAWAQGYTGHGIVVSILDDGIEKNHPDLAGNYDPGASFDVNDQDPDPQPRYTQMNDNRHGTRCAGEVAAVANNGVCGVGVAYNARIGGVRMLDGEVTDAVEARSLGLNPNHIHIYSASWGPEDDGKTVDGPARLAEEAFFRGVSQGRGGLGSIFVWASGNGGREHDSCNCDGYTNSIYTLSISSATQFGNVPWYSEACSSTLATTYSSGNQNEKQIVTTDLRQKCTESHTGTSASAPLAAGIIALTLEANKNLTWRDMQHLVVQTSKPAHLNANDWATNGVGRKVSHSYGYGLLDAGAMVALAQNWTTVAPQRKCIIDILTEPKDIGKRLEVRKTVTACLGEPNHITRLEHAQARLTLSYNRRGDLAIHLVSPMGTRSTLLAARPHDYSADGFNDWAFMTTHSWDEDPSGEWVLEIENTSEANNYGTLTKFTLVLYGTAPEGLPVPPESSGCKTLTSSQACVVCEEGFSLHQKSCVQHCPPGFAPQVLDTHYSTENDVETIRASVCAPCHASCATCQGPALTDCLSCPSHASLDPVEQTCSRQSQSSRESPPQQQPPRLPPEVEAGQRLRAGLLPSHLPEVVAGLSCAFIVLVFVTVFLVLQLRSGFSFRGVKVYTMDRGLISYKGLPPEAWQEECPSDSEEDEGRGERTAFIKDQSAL

| Sequence | furin cleavage Z-score (7.5 min) | furin cleavage Z-score (15 min) | furin cleavage Z-score (30 min) |
| --- | --- | --- | --- |
| CAEMEVPCHRAGNASASA [HC2446] | 1.88 | 3.24 | 0.262 (inactive) |
| CAGKARARRTAGNASASA [FS-782] | 7.77 (active) | 7.95 (active) | 6.06 (active) |
| CAAPTRARRTAGNASASA [FS-1111] | 9.32 (active) | 8.24 (active) | 6.87 (active) |
| CAELTPAETTAGNASASA [HC925] | -0.725 (inactive) | 0.302 (inactive) | -0.347 (inactive) |
| CAKPTLHGPTAGNASASA [HC968] | 0.718 (inactive) | 0.412 (inactive) | -0.00703 (inactive) |
| CAVLVLNPSVAGNASASA [HC786] | 1.78 | -1.12 (inactive) | 0.0915 (inactive) |
| CAEVVTQTWVAGNASASA [HC159] | -0.939 (inactive) | 1.5 | 1.45 |
| CAMEETSQHLAGNASASA [HC16] | 0.191 (inactive) | 1.87 | 1.08 |
